Measured values taken from PubChem BioAssay.
Several values for one entry are separate records, joined by “and”; a condition that tells them apart may be missing. Equal values may be shown once. Unmarked numbers belong to inactive results. No rule for the calls is given here.

Assay: inhibitors of hydroxyurea-induced Chk1 phosphorylation, primary screen, imaging, HeLa, phospho-Chk1 nuclear intensity (AID 1187); also: test concentration not given here
Settings: hydroxyurea-induced phospho-Chk1 immunofluorescence imaging, higher = more signal

| Structure (SMILES) | z-score |
| --- | --- |
| C=CCN(Cc1ccccc1)C(=O)C(c1cccs1)N(C(=O)/C=C\C(=O)O)c1c(Cl)cccc1CO (centres undefined) | 0.0032 and 0.521 |
| CCOC(=O)c1ccc(NC(=O)O[C@H]2[C@H](OC(=O)Nc3ccccc3)[C@H](OC(=O)Nc3ccccc3)[C@@H](OC)O[C@@H]2CO)cc1 | 0.337 and 0.629 |
| C=C[C@H](C)[C@H](O)c1ccc(O)c2ccccc12 | -0.114 and -0.271 |
| C=CCN(C(=O)C1N(CCCCCCO)C(=O)C2C(C(=O)O)C3C=CC21O3)C(C)(C)C (centres undefined) | -0.0517 and 0.113 |
